Shown are actives, neighbours in structure and some others; about 3.2% of the full set was active somewhere.
VDR inh – blocks the human vitamin D receptor; Potency, µM, most hits filed as inhibitors; actives 0.93% (n = 400,000); VDR-SRC2-3 peptide fluorescence polarization, 2 h; P11473
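Signal is fluorescence polarization, reporting how far test compounds block the interaction of VDR with the SRC2-3 coregulator peptide after a 2 h room-temperature incubation.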
PLK1 PBD block – PLK1 (human) polo-box domain binding inhibition | P53350 | Plk1 PBD binding of FITC phosphopeptide, fluorescence polarization | Potency, µM, most hits filed as inhibitors | actives 2.8% (n = 360,000); note: series mostly up to about 57 µM; nearly all actives have a fitted effect of over 65% in size
GALK inhibitor – inhibitors of human galactokinase | P51570 | Purified GALK, Kinase-Glo residual ATP luminescence | Potency, µM (series often up to 57.5 µM), most hits filed as inhibitors | actives 0.007% (n = 270,000) | AID 1868
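Human GALK (5 nM) with 35 uM ATP and 100 uM galactose in 20 mM HEPES pH 8.0, 5 mM MgCl2, 60 mM NaCl, 1 mM DTT, 0.01% BSA. After 1 h at room temperature, leftover ATP was read by Kinase-Glo Plus luminescence.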
FBPA coupling cs – coupling enzyme interference in Giardia aldolase counter-screen. coupling enzyme system counterscreen, AmpLite Red fluorescence. activity change, negative = inhibition, % at 58.2 µM, hits read low. actives 0.67% (n = 290,000). AID 2472; in the data active = activity change below about -30%
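First, compound is pin-transferred into glyceraldehyde-3-phosphate coupling-enzyme reagent at 57.5 uM final and held 10 min at RT. Next, substrate, coupling system and AmpLite Red are added. After 20 min RT, fluorescence (525/598 nm) is read.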
USP2a block – blocks human ubiquitin-specific protease USP2a; O75604; USP2 core, Ub-CHOP2 coupled fluorogenic reporter, 485/531; Potency, µM (series often up to 38.3 µM), actives largely listed as inhibitors; actives 0.01% (n = 330,000); AID 463254
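Cell-free coupled assay: 10nM USP2 core preincubated 30min RT with compound in Tris-HCl pH 8.0/CaCl2/CHAPS buffer, then 25nM Ub-CHOP2 and 25nM reporter substrate; fluorescence (Ex 485/Em 531) read after 60min RT, normalized to NEM inhibition, concentration-response curves fitted.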
USP1 inh – USP1/UAF1 (human) deubiquitinase inhibition; O94782; recombinant USP1/UAF1, Ub-Rhodamine cleavage fluorescence; Potency, µM (top dose mostly 57.1 µM), most hits filed as inhibitors; actives 0.23% (n = 390,000); AID 743255; note: nearly all actives have a fitted effect of over 60% in size
Target sequence (O94782 whole entry, looked up): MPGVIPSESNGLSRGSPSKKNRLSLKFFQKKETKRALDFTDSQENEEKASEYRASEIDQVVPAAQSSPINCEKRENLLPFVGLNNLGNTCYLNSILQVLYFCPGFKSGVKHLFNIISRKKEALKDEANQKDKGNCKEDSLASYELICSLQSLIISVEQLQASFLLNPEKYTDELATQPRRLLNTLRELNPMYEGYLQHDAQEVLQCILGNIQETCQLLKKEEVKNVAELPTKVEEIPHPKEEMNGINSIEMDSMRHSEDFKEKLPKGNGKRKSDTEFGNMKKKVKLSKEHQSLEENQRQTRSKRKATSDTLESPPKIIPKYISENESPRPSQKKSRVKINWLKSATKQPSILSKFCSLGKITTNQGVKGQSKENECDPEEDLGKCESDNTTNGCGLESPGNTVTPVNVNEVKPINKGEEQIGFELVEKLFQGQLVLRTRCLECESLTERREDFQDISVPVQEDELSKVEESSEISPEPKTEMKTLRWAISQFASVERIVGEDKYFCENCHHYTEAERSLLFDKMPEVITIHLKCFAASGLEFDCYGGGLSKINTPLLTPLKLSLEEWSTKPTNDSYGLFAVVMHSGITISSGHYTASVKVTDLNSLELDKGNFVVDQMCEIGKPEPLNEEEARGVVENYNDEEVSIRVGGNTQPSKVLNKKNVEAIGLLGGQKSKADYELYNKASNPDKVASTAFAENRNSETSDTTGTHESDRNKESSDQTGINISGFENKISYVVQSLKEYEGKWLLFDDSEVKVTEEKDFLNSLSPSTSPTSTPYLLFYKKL
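Step one: compound is pinned into 1nM USP1/UAF1 in HEPES pH 7.8 buffer with TCEP. Step two: 15 min room-temperature incubation. Step three: Ub-Rho (150nM final) starts cleavage, tracked by fluorescence over six one-minute reads.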
TbPYK inh – confirmation of Trypanosoma brucei pyruvate kinase inhibitors; shares compounds with PLK1 PBD block; recombinant TbPYK, Kinase-Glo ATP luminescence; AID 720569; Potency, µM (top dose mostly 76.9 µM), most hits filed as inhibitors; actives 67% (n = 890); note: nearly all actives have a fitted effect of over 70% in size
TbPYK ADP-Glo – TbPYK inhibition, orthogonal confirmation | actives 62% (n = 890) | recombinant TbPYK, ADP-Glo luminescence, 60 min | Potency, µM (titrated, usually from 76.9 µM), actives largely listed as inhibitors | shares compounds with PLK1 PBD block; note: nearly all actives have a fitted effect of over 75% in size
Hits are given with their value; 0 = inactive; ? = inconclusive; - = no result given. Unless noted, calls come from the whole dose curve; as a rule, active = well fitted curve in the direction sought with a large enough effect; inconclusive = small, poorly fitted or top-dose-only effect, or another doubt; inactive = no such curve, though single readings can be large; an effect the other way counts as inactive or inconclusive.

SMILES | VDR inh | PLK1 PBD block | GALK inhibitor | FBPA coupling cs | USP2a block | USP1 inh | TbPYK inh | TbPYK ADP-Glo
Cc1ccc(N2C(=O)NC(=O)/C(=C/c3ccoc3)C2=O)cc1 | 0 | 2.67µM | - | 0 | 0 | ? | ? | 0
Cc1ccc2cc3cc(C(=O)N4CCC5(CC4)OCCO5)oc3nc2c1 | 0 | 0 | 0 | 0 | 0 | 0 | - | -
COc1cc(/C=C2\C(=O)NC(=O)N(c3ccccc3)C2=O)cc(OC)c1OC | ? | 13.4µM | 0 | 0 | 0 | 0 | ? | ?
CCOC(=O)c1c(C)n(Cc2ccc3c(c2)OCO3)c2ccc(O)cc12 | 0 | 0 | 0 | 0 | 0 | 0 | - | -
O=C1NC(=O)C(=Cc2cccs2)C(=O)N1 | ? | 2.67µM | - | - | - | 0 | 14.1µM | 31.6µM
O=C1NC(=O)C(=Cc2ccsc2)C(=O)N1 | 0 | 6.7µM | 0 | 0 | 0 | 0 | 14.1µM | ?
COc1ccc(OC)c(N2C(=O)NC(=O)/C(=C\c3ccc([N+](=O)[O-])s3)C2=O)c1 | ? | 2.7µM | 0 | 0 | 0 | ? | 2.8µM | ?
CCCCn1c(O)c(/C=N/NC(=O)c2ccncc2)c(=O)[nH]c1=O | 0 | 0 | 0 | 0 | 0 | 0 | - | -
COc1cc(/C=C2/C(=O)NC(=O)N(c3ccc(C)cc3)C2=O)cc(OC)c1OC | ? | 11.9µM | 0 | 0 | 0 | 0 | ? | ?
C[N+]1(C)CCN(c2ccccc2)CC1 | 0 | 0 | 0 | 0 | 0 | 0 | - | -
O=C1NC(=O)N(c2cccc(Br)c2)C(=O)/C1=C/c1ccsc1 | ? | 2.4µM | 0 | 0 | 0 | 0 | ? | ?
COc1ccc(CNC(=O)CCC(=O)N2C[C@H]3C[C@H](C2)c2cccc(=O)n2C3)cc1OC | 0 | 0 | - | 0 | 0 | 0 | - | -
O=[N+]([O-])/C=C1\NCCN1Cc1ccc(Cl)nc1 | 0 | ? | 0 | 0 | 0 | 0 | - | -
CC(c1ccccc1)n1cncc1C(=O)N1CCCC1=O (centres undefined) | 0 | 0 | 0 | 0 | 0 | 0 | - | -
O=C(O)CCn1cc(C=C2C(=O)NC(=O)NC2=O)c(-c2ccc(Br)cc2)n1 | 0 | 2.7µM | 0 | 0 | 0 | 0 | 14µM | 28µM
O=C(Nc1ccccc1Cl)OC1CN2CCC1CC2 (centres undefined) | 0 | 0 | 0 | 0 | 0 | 0 | - | -
COC(=O)Cn1cc(C=C2C(=O)N(C)C(=O)N(C)C2=O)c2ccccc21 | 0 | ? | 0 | 0 | 0 | ? | - | -
O=C1c2cccc(N3CCNCC3)c2C2CCCCN12 (centres undefined) | - | 0 | - | - | - | - | - | -
CCOC(=O)c1c(C)n(Cc2ccc(F)cc2)c2ccc(O)cc12 | 0 | 0 | 0 | 0 | 0 | 0 | ? | 18µM
CC1CN1P(=O)(Oc1ccc2ccccc2c1)N1CC1C (centres undefined) | 0 | 0 | - | - | - | 0 | - | -
O=c1[nH]c(O)c(/C=C2\C=NN=C2c2ccccc2)c(=O)[nH]1 | ? | 3.5µM | 0 | 0 | 0 | 0 | 11µM | 32µM
O=[N+]([O-])c1ccc(C(c2ccc([N+](=O)[O-])cc2)c2ccc([N+](=O)[O-])cc2)cc1 | 0 | 0 | - | - | - | 0 | - | -
